# According to PubChem BioAssay (NCI):
# Several values for one entry are separate records, joined by “and”; a condition that tells them apart may be missing. Equal entries are not always repeated. Compounds without any hit were thinned out: in the full panel of roughly 83,000, 20% have a hit.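 Step 1: grow cells in 96-well plates. Step 2: add test compound at a single concentration. Step 3: incubate 48 h. Step 4: record percent growth.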 Values without a mark were called inactive. Activity calls are given as the source filed them. How the source made its calls: active means growth percent below 10; inactive means the rest.
# Test system: MDA-MB-468 breast
# Test: NCI-60 one-dose screen, 48 h (100 = growth as untreated, 0 = no growth, -100 = all killed)
# Conditions: 10 µM unless noted
row,SMILES,growth
1,O=C(Nc1ccc(Oc2ccc(NC(=O)Nc3ccc([N+](=O)[O-])cc3)cc2)cc1)Nc1ccc([N+](=O)[O-])cc1,-3.83% (active)
2,Nc1n[nH]c2cccc(C#Cc3cccc(NC(=O)c4cccc(OC(F)(F)F)c4)c3)c12,106%
3,CCC(C)(C)c1ccc(Nc2ccc(Nc3ccc(C(C)(C)CC)cc3)cc2)cc1,101%
4,O=[N+]([O-])c1ccc(NC2CCCCC2)nc1,110% and 99.8%
5,CCCCCCCCCCCCCCCCn1cc[n+](C)c1,-79% (active)
6,O=C(CC1(O)C(=O)Nc2c(Cl)ccc(Cl)c21)c1ccc(Cl)cc1Cl (centres undefined),103%
7,NC(N)=Nc1ccc(Oc2cccc(Nc3ccc(Br)c(C(F)(F)F)c3)c2)cn1,-80.3% (active)
8,COCCOC(C)C(/C=N/NC(N)=S)=N/NC(N)=S (centres undefined),7.98% (active)
9,COc1ccc(Oc2nc(Nc3ccc(N4CCCCC4)nc3)ncc2NC(=O)c2cc(OC)cc(OC)c2)cc1,23.4%
10,O=C(O[C@@H]1Cc2c(O)cc(O)cc2O[C@@H]1c1cc(O)c(O)c(O)c1)c1cc(O)c2c(c1)OCO2,109%
11,CC(=O)Nc1ccc(-c2cc3c(NCc4ccc(F)cc4)ncnc3s2)cc1,69.7%
12,Oc1ccc(N=Nc2ccccn2)c(O)c1,-2.78% (active)
13,CC(=O)Nc1ccc(NC(=O)Nc2cccc(-c3nc(-c4ccc(NC(=O)c5cccnc5)cc4Cl)no3)c2)cc1C(F)(F)F,-84.7% (active)
14,COc1cc(C2=NN(c3ccc(S(N)(=O)=O)cc3)C(c3ccc(Cl)cc3)C2)cc(OC)c1OC (centres undefined),38.3%
15,O=C(Nc1ccc(Nc2ccncc2)cc1)c1ccc(Nc2ccnc3ccc([N+](=O)[O-])cc23)cc1,83.4%
16,Cc1ccc(C2CCCCC2)cc1Br,97%
17,CNC(=O)c1cc(-n2ccc3cc(NC(=O)c4ccc(N5CCOCC5)c(C(F)(F)F)c4)ccc32)ccn1,71.6%
18,O=C1C2C3C=CC(O3)C2C(=O)N1Nc1ccccc1 (centres undefined),105%
19,COc1c(N2CC3CCCNC3C2)c(F)cc2c(=O)c(C(=O)N/N=C/c3ccccc3)cn(C3CC3)c12 (centres undefined),83.7%
20,COCCn1cc(-c2nc(-c3cc4cccnc4n3CCOC)cs2)c2cc(OC)ccc21,-18.4% (active)
21,Cc1cc2nc(C(Cl)Cl)nc(-c3cccs3)n2n1,-52% (active)
22,OCC1OC(n2cnc3c(Cl)ncnc32)CC1O (centres undefined),91.9%
23,Clc1ccc(-n2cnc3c(Cl)ncnc32)cc1Cl,48.3%
24,O=C1c2c(c3c4cc(O)ccc4oc3c3[nH]c4ccccc4c23)C(=O)N1O,-48.7% (active)
